Bioassay records from PubChem BioAssay.
Tau fibril FP: inhibitors of human tau fibril formation; Potency, µM (top dose mostly 57.7 µM), for inactives: at the highest dose activity, negative = inhibition, usual class: inhibitors; P10636; K18 P301L tau heparin fibrillization, Alexa594 FP, 6 h; 0.39% of 280,000 active; further: potency means the concentration at half of the fitted maximal effect; nearly all actives have a fitted effect of over 55% in size
Target sequence (P10636 561-689 P618L limits assumed): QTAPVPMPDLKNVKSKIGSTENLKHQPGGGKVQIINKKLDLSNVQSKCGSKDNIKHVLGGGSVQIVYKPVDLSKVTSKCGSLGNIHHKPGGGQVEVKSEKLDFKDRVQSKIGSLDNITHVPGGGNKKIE
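Heparin (20 uM) drove fibril formation of recombinant tau K18 P301L, 15 uM unlabeled with 0.24 uM Alexa 594 label, for 6 hr at 37 C in 100 mM sodium acetate pH 7. Fluorescence polarization (555/632 nm) read 1 hr after 30 uM ThT.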
FBPA coupling cs: coupling enzyme interference in Giardia aldolase counter-screen; coupling enzyme system counterscreen, AmpLite Red fluorescence; activity change, negative = inhibition, % at 58.2 µM, hits read low; AID 2472; 0.67% of 290,000 active; in the data active means activity change below about -30%
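Activity here indicates interference with the coupling reaction, not aldolase inhibition. Compounds at 57.5 uM final met coupling enzymes for 10 min at RT; substrate and AmpLite Red detection followed, with a 525/598 nm fluorescence read after 20 min.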
Tau fluor cs: counter-screen for tau fibril formation inhibitors. tau K18 P301L Alexa594 fluorescence, heparin fibrillization. Potency, µM (top dose mostly 57.7 µM), for the others: at the highest dose activity change, negative = decrease. 0.93% of 280,000 active. AID 1463; further: potency means the concentration at half of the fitted maximal effect; nearly all actives have a fitted effect of over 55% in size
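Human K18 P301L tau (15 uM unlabeled plus 0.24 uM Alexa 594-labeled, final) in 100 mM sodium acetate pH 7 was mixed with compound and 20 uM heparin and incubated 6 hr at 37 C.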
Sfp inh: Sfp phosphopantetheinyl transferase inhibition | AID 1490 | Biochemical Sfp PPTase activity, qHTS | Q9F4F7 | 3.5% of 310,000 active | Potency, µM, for the others: largest response in the series, negative = inhibition, actives largely listed as inhibitors;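 further: the enzyme is Sfp with the accession as filed and its product quenches rhodamine fluorescence; potency means the concentration at half of the fitted maximal effect; 0% = enzyme reaction without inhibitor and -100% = no enzyme wells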
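Sfp 15 nM + cpd, 15 min RT; start w/ rhodamine-CoA 5 uM, BHQ-2-YbbR 12.5 uM (final); 50 mM Hepes pH 7.6, 10 mM MgCl2, 0.01% NP-40, 0.01% BSA; read 525/598 nm at 0 and 30 min.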
Tau fibril ThT: inhibitors of human tau fibril formation, thioflavin T binding | P10636 | recombinant tau K18 P301L (four-repeat tau fragment), heparin-induced fibrillization, ThT fluorescence | Potency, µM (doses to about 57.4 µM), inactives show at the highest dose activity, negative = inhibition, hits mostly inhibitors | 2.1% of 270,000 active | AID 1460; further: potency means the concentration at half of the fitted maximal effect; nearly all actives have a fitted effect of over 55% in size
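Tau K18 P301L fragment (15 uM unlabeled plus 0.24 uM Alexa 594-labeled) in 100 mM sodium acetate pH 7 with compound, fibrillization induced by 20 uM heparin for 6 hr at 37 C. Thioflavin T (30 uM) added, fluorescence read after 1 hr (ex 450, em 510 nm).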
G9a inh: inhibitors of human histone lysine methyltransferase G9a. 8.8% of 350,000 active. Q96KQ7. Potency, µM (top dose mostly 102 µM), inactives show at the highest dose activity, negative = inhibition, usual class: inhibitors. G9a H3K9 monomethylation, AlphaScreen, 2 h. AID 504332; further: potency means the concentration at half of the fitted maximal effect; nearly all actives have a fitted effect of over 75% in size
Target sequence (Q96KQ7 913-1193 limits assumed): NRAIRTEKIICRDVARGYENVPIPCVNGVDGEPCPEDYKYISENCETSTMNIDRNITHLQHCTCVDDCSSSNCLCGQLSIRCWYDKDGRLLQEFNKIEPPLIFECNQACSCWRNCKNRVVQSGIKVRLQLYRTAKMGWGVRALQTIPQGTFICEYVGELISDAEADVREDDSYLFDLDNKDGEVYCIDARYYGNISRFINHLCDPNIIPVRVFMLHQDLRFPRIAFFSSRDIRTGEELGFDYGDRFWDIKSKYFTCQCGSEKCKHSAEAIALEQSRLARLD
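Methyltransferase reactions run at room temperature for 2 h (20 nM enzyme, 500 nM biotin-H3K9 peptide, 20 uM SAM) after a 15 min compound preincubation; product detected by AlphaScreen beads and anti-H3K9me1 antibody.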
An asterisk follows results filed as active; ? = inconclusive; . = not tested or not shown; ! = a repeat was not active; [ ] = remark or other dose. In the library only some 11% were active in any assay of this set; here they are far more common. Unless noted, the call rests on the fitted dose curve; in most records, active means well fitted curve in the direction sought with a large enough effect; inconclusive means small, poorly fitted or top-dose-only effect, or another doubt; inactive means no such curve, though single readings can be large; an effect the other way counts as inactive or inconclusive. Unless noted, on the % scale 0 is the no-effect control and ±100 the full control effect.

SMILES	Tau fibril FP	FBPA coupling cs	Tau fluor cs	Sfp inh	Tau fibril ThT	G9a inh
COC(=O)[C@H]1O[C@@H](c2cc(OC)c(C)c(OC)c2OCc2ccccc2)[C@H](C)[C@@H]2O[C@]12C	-1%	0	-3%	1%	1%	.
CC(=O)c1ccc(NS(=O)(=O)c2ccc3[nH]c4c(c3c2)CCCC4)cc1	-7%	.	8.9µM*[quencher]	.	11%	?
O=C(Nc1c(C(=O)N2CCN(c3ccccc3F)CC2)oc2ccccc12)c1ccc(Br)o1	6%	.	-8%	.	-6%	-46%[59 µM]
CC1(c2ccc(Cl)cc2)CC(C)(C)N(C(=O)c2cccc(F)c2)c2ccccc21 (centres undefined)	-2%	.	-2%	.	-8%	20%[59 µM]
Cc1cc(=O)[nH]c2c3ccccc3nn12	-6%	-1	-9%	11%	-6%	-8%
C=C(C)CSc1nc2sc3c(c2c(=O)n1CCCC)CCCC3	-1%	.	-19%	.	?	26%[59 µM]
COc1ccc(CCNC(=O)CCn2c(=O)c3ccccc3n(CC(=O)Nc3ccc(C)cc3C)c2=O)cc1OC	?	.	-19%	.	-19%	22%[59 µM]
COc1ccc(NC(=O)CSc2ccc(-c3ccco3)nn2)cc1OC	.	.	.	45µM*	.	?
COc1ccc(-n2ncc3c(N4CCN(Cc5ccccc5)CC4)ncnc32)cc1	3%	2	-14%	-7%	-20%	-31%
NNC(=S)Nc1c(Br)cc(F)cc1Br	5%	2	-8%	1%	0%	35µM*
Oc1cc(O)c2c(c1)O[C@H](c1ccc(O)c(O)c1)[C@H](O)C2	.	-1	.	-2%	.	10µM*
Fc1ccccc1N=C1NN=C(c2ccccc2)CS1	?	2	?	?	22µM*	?
COc1ccc(Nc2ncnc3onc(-c4ccc(Cl)cc4)c23)cc1Cl	-14%	.	-30%	.	1%	44%[59 µM]
CC(C)Cn1c(-c2ccco2)n[nH]c1=S	-1%	-4	-6%	-17%	-10%	7.1µM*
C=CCn1c(=S)[nH]c2sc3c(c2c1=O)CCCC3	.	5	.	12%	.	20%[0.501 µM]
S=C(Nc1ccccc1)Nc1nccs1	-15%	-5	-24%	?	-10%	27µM*!
CCCCC[C@H](O)/C=C/[C@H]1OC(O)C[C@H](O)[C@@H]1C/C=C\CC(=O)O (some centres undefined)	-2%	0	-7%	1%	-9%	.
CC(=O)c1cccc(Oc2cc(NN3CCCCC3)c([N+](=O)[O-])cc2[N+](=O)[O-])c1	.	6	.	18%	.	50µM*
CC(C)CN1CC[C@@]2(CCCN(C(=O)c3cc(C(F)(F)F)cc(C(F)(F)F)c3)C2)C1	.	2	.	10%	.	10%[12.7 µM]
CSc1nc2oc3c(c2c2nncn12)CC(C)(C)SC3	-12%	-20	-10%	40µM*	?	22µM*
CCN(C(=O)CSc1nnc(COc2ccccc2F)n1N)C1CCS(=O)(=O)C1 (centres undefined)	.	-2	.	10%	.	34%
C=CCOC(/C=C/c1ccccc1)CC (centres undefined)	.	3	.	0%	.	.
COc1ccc([N+](=O)[O-])cc1NC(c1nnc(-c2ccccc2)o1)c1ccccc1F (centres undefined)	-10%	.	?	.	3%	-9%[59 µM]
CCC1CCCCN1C(=S)NCc1ccccc1 (centres undefined)	1%	3	-1%	8%	-2%	13%
CN(C)c1ccc(CNc2ccccn2)cc1	.	0	.	21%	.	?
O=C1C[C@@H](c2ccc(O)c(O)c2)Oc2cc(O[C@H]3O[C@@H](CO)[C@H](O)[C@@H](O)[C@@H]3O)cc(O)c21	.	-3	.	-26%	.	.
